Laboratory results published in publication PMC11062922 (Nature Chemical Biology, 2023).
Where two headings read alike, the source gives them in different places.

How the values were obtained:
PKN3 [1] = settings: hek293t cells
PKN3 [2] = test system: PKN3; design: species or system human, MV4-11 + K-562 + COLO205 + SK-N-BE2 + OVCAR-8; settings: read-out: apparent Kd, n = 1;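 for IC50: NanoBRET target engagement in HEK293T cells transiently expressing full-length PKN3 with C-terminal NanoLuc, displacement of fluorescent tracer K5 (500 nM), BRET read after 2 h equilibration at 37 °C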
AAK1 = test system: AAK1; design: species or system human, MV4-11 + K-562 + COLO205 + SK-N-BE2 + OVCAR-8; settings: read-out: apparent Kd, n = 1
BMP2K = test system: BMP2K; design: species or system human, MV4-11 + K-562 + COLO205 + SK-N-BE2 + OVCAR-8; settings: read-out: apparent Kd, n = 1
CLK1 = test system: CLK1; design: species or system human, MV4-11 + K-562 + COLO205 + SK-N-BE2 + OVCAR-8; settings: read-out: apparent Kd, n = 1
CLK4 = test system: CLK4; design: species or system human, MV4-11 + K-562 + COLO205 + SK-N-BE2 + OVCAR-8; settings: read-out: apparent Kd, n = 1
CSNK2A1;CSNK2A3 = test system: CSNK2A1;CSNK2A3; design: species or system human, MV4-11 + K-562 + COLO205 + SK-N-BE2 + OVCAR-8; settings: read-out: apparent Kd, n = 1
CSNK2A2 = test system: CSNK2A2; design: species or system human, MV4-11 + K-562 + COLO205 + SK-N-BE2 + OVCAR-8; settings: read-out: apparent Kd, n = 1
FLT4 = test system: FLT4; design: species or system human, MV4-11 + K-562 + COLO205 + SK-N-BE2 + OVCAR-8; settings: read-out: apparent Kd, n = 1
GAK = test system: GAK; design: species or system human, MV4-11 + K-562 + COLO205 + SK-N-BE2 + OVCAR-8; settings: read-out: apparent Kd, n = 1
GSK3A = test system: GSK3A; design: species or system human, MV4-11 + K-562 + COLO205 + SK-N-BE2 + OVCAR-8; settings: read-out: apparent Kd, n = 1
GSK3B = test system: GSK3B; design: species or system human, MV4-11 + K-562 + COLO205 + SK-N-BE2 + OVCAR-8; settings: read-out: apparent Kd, n = 1
MELK = test system: MELK; design: species or system human, MV4-11 + K-562 + COLO205 + SK-N-BE2 + OVCAR-8; settings: read-out: apparent Kd, n = 1
NUAK1 = test system: NUAK1; design: species or system human, MV4-11 + K-562 + COLO205 + SK-N-BE2 + OVCAR-8; settings: read-out: apparent Kd, n = 1
PAK4 = test system: PAK4; design: species or system human, MV4-11 + K-562 + COLO205 + SK-N-BE2 + OVCAR-8; settings: read-out: apparent Kd, n = 1
PKN1 = test system: PKN1; design: species or system human, MV4-11 + K-562 + COLO205 + SK-N-BE2 + OVCAR-8; settings: read-out: apparent Kd, n = 1
PRKAG1 = test system: PRKAG1; design: species or system human, MV4-11 + K-562 + COLO205 + SK-N-BE2 + OVCAR-8; settings: read-out: apparent Kd, n = 1
Q6ZSR9 = Q6ZSR9 (human, UniProt Q6ZSR9); design: species or system MV4-11 + K-562 + COLO205 + SK-N-BE2 + OVCAR-8; settings: read-out: apparent Kd, n = 1
Chain of Q6ZSR9 (Q6ZSR9 whole entry, looked up): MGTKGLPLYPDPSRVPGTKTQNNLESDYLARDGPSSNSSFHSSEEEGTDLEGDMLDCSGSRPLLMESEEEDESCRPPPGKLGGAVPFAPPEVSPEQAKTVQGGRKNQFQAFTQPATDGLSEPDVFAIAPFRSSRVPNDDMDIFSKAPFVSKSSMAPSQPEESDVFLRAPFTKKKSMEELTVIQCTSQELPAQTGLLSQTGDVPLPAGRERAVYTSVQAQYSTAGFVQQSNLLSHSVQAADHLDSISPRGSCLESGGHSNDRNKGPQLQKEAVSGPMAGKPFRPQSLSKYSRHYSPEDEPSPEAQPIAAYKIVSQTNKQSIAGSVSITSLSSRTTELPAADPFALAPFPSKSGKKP

RET = test system: RET; design: species or system human, MV4-11 + K-562 + COLO205 + SK-N-BE2 + OVCAR-8; settings: read-out: apparent Kd, n = 1
SIK2 = test system: SIK2; design: species or system human, MV4-11 + K-562 + COLO205 + SK-N-BE2 + OVCAR-8; settings: read-out: apparent Kd, n = 1
[3] = compound concentrations:100 nM and 1000 nM (sheet 'Samples')

Molecule: LY3009120
- IC50 (PKN3 [1]; read-out: Average, SD, n = 4): 513 nM
- IC50 (PKN3 [1]; read-out: Rep 1): 538 nM
- IC50 (PKN3 [1]; read-out: Rep 2): 1230 nM
- IC50 (PKN3 [1]; read-out: Rep 3): 112 nM
- IC50 (PKN3 [1]; read-out: Rep 4): 173 nM

Molecule: Fc1ccc(-c2c(-c3ccncc3)[nH]c3cccnc23)cc1 [RO1153853-000]
- potency estimated from few doses (PKN3 [2]; compound concentrations: 100 nM and 1000 nM (sheet 'Samples'), CATDS: 0.27237296502427): 55.8 nM
- IC50 (PKN3 [1]; read-out: Average, SD, n = 4): 2360 nM
- IC50 (PKN3 [1]; read-out: Rep 1): 8030 nM
- IC50 (PKN3 [1]; read-out: Rep 2): 951 nM
- IC50 (PKN3 [1]; read-out: Rep 3): 164 nM
- IC50 (PKN3 [1]; read-out: Rep 4): 295 nM

Molecule: Cl.Cl.NCC(C(=O)Nc1cc(Br)c(-c2ccnc3[nH]ccc23)s1)c1ccccc1.NCC(C(=O)Nc1cc(Br)c(-c2ccnc3[nH]ccc23)s1)c1ccccc1 (stereo not shown) [GSK1269851A]
- potency estimated from few doses (AAK1; [3]): 84.4 nM
- potency estimated from few doses (BMP2K; [3]): 126 nM
- potency estimated from few doses (CLK1; [3]): 449 nM
- potency estimated from few doses (CLK4; [3]): 1070 nM
- potency estimated from few doses (CSNK2A1;CSNK2A3; [3]): 861 nM
- potency estimated from few doses (CSNK2A2; [3]): 1130 nM
- potency estimated from few doses (FLT4; [3]): 1230 nM
- potency estimated from few doses (GAK; [3]): 63 nM
- potency estimated from few doses (GSK3A; [3]): 109 nM
- potency estimated from few doses (GSK3B; [3]): 417 nM
- potency estimated from few doses (MELK; [3]): 2320 nM
- potency estimated from few doses (NUAK1; [3]): 1200 nM
- potency estimated from few doses (PAK4; [3]): 736 nM
- potency estimated from few doses (PKN1; [3]): 1330 nM
- potency estimated from few doses (PKN3 [2]; [3]): 863 nM
- potency estimated from few doses (PRKAG1; [3]): 416 nM
- potency estimated from few doses (Q6ZSR9; [3]): 54.4 nM
- potency estimated from few doses (RET; [3]): 539 nM
- potency estimated from few doses (SIK2; [3]): 751 nM

Molecule: NCCNS(=O)(=O)c1ccc(-c2ccnc3[nH]ccc23)cc1 [GSK977617A]
- potency estimated from few doses (AAK1; [3]): 429 nM
- potency estimated from few doses (BMP2K; [3]): 817 nM
- potency estimated from few doses (CLK1; [3]): 294 nM
- potency estimated from few doses (CLK4; [3]): 413 nM
- potency estimated from few doses (CSNK2A1;CSNK2A3; [3]): 782 nM
- potency estimated from few doses (CSNK2A2; [3]): 766 nM
- potency estimated from few doses (FLT4; [3]): 1050 nM
- potency estimated from few doses (GAK; [3]): 280 nM
- potency estimated from few doses (GSK3A; [3]): 257 nM
- potency estimated from few doses (GSK3B; [3]): 361 nM
- potency estimated from few doses (MELK; [3]): 866 nM
- potency estimated from few doses (NUAK1; [3]): 1100 nM
- potency estimated from few doses (PAK4; [3]): 652 nM
- potency estimated from few doses (PKN1; [3]): 485 nM
- potency estimated from few doses (PKN3 [2]; [3]): 444 nM
- potency estimated from few doses (Q6ZSR9; [3]): 450 nM
- potency estimated from few doses (RET; [3]): 569 nM
- potency estimated from few doses (SIK2; [3]): 560 nM

Molecule: CONC1=NC(=O)/C(=C/c2ccc3ncccc3c2)S1 [RO4613269-000]
- potency estimated from few doses (CSNK2A1;CSNK2A3; compound concentrations: 100 nM and 1000 nM (sheet 'Samples'), CATDS: 0.42776292921510001): 58.1 nM
- potency estimated from few doses (CSNK2A2; compound concentrations: 100 nM and 1000 nM (sheet 'Samples'), CATDS: 0.433008345682735): 56.8 nM

Molecule: Cc1cccc(-c2nc(Nc3ccncc3)c3sccc3n2)n1 [GW869641X]
- potency estimated from few doses (PKN3 [2]; [3]): 97.8 nM
- IC50 (PKN3 [1]; read-out: Average, SD, n = 3): 1580 nM
- IC50 (PKN3 [1]; read-out: Rep 1): 4190 nM
- IC50 (PKN3 [1]; read-out: Rep 2): 472 nM
- IC50 (PKN3 [1]; read-out: Rep 4): 87.1 nM

Molecule: Cc1cccc2c(-c3ccncn3)c(-c3ccc(F)cc3)nn12 [GW515532X]
- potency estimated from few doses (PKN3 [2]; compound concentrations: 100 nM and 1000 nM (sheet 'Samples'), CATDS: 0.37134711180045199): 663 nM
- IC50 (PKN3 [1]; read-out: Average, SD, n = 3): 26700 nM
- IC50 (PKN3 [1]; read-out: Rep 1): 78800 nM
- IC50 (PKN3 [1]; read-out: Rep 2): 922 nM
- IC50 (PKN3 [1]; read-out: Rep 4): 257 nM

Molecule: Clc1cc(Cl)cc(Nc2ccnc(Nc3cc(Cl)cc(Cl)c3)n2)c1 [GSK175726A]
- potency estimated from few doses (AAK1; compound concentrations: 100 nM and 1000 nM (sheet 'Samples'), CATDS: 1.17801193164304E-2): 460 nM
- potency estimated from few doses (BMP2K; compound concentrations: 100 nM and 1000 nM (sheet 'Samples'), CATDS: 9.0184479884945195E-3): 1240 nM
- potency estimated from few doses (CLK1; compound concentrations: 100 nM and 1000 nM (sheet 'Samples'), CATDS: 2.2055974074076602E-2): 111 nM
- potency estimated from few doses (CLK4; compound concentrations: 100 nM and 1000 nM (sheet 'Samples'), CATDS: 1.3138431378969501E-2): 338 nM
- potency estimated from few doses (CSNK2A1;CSNK2A3; compound concentrations: 100 nM and 1000 nM (sheet 'Samples'), CATDS: 1.0484195430571001E-2): 672 nM
- potency estimated from few doses (CSNK2A2; compound concentrations: 100 nM and 1000 nM (sheet 'Samples'), CATDS: 1.04904160104555E-2): 671 nM
- potency estimated from few doses (FLT4; compound concentrations: 100 nM and 1000 nM (sheet 'Samples'), CATDS: 8.8646184270887406E-3): 1350 nM
- potency estimated from few doses (GAK; compound concentrations: 100 nM and 1000 nM (sheet 'Samples'), CATDS: 2.44642148870544E-2): 92.1 nM
- potency estimated from few doses (GSK3A; compound concentrations: 100 nM and 1000 nM (sheet 'Samples'), CATDS: 1.64548846246832E-2): 197 nM
- potency estimated from few doses (GSK3B; compound concentrations: 100 nM and 1000 nM (sheet 'Samples'), CATDS: 1.50283486353895E-2): 242 nM
- potency estimated from few doses (MELK; compound concentrations: 100 nM and 1000 nM (sheet 'Samples'), CATDS: 8.4068419636258301E-3): 1790 nM
- potency estimated from few doses (NUAK1; compound concentrations: 100 nM and 1000 nM (sheet 'Samples'), CATDS: 1.3178024386402599E-2): 335 nM
- potency estimated from few doses (PAK4; compound concentrations: 100 nM and 1000 nM (sheet 'Samples'), CATDS: 1.1864346361446201E-2): 450 nM
- potency estimated from few doses (PKN1; compound concentrations: 100 nM and 1000 nM (sheet 'Samples'), CATDS: 8.1278223120285105E-3): 2200 nM
- potency estimated from few doses (PKN3 [2]; compound concentrations: 100 nM and 1000 nM (sheet 'Samples'), CATDS: 9.6016767734474606E-3): 940 nM
- potency estimated from few doses (PRKAG1; compound concentrations: 100 nM and 1000 nM (sheet 'Samples'), CATDS: 2.2079366714636301E-2): 110 nM
- potency estimated from few doses (Q6ZSR9; compound concentrations: 100 nM and 1000 nM (sheet 'Samples'), CATDS: 1.1627061095110299E-2): 479 nM
- potency estimated from few doses (RET; compound concentrations: 100 nM and 1000 nM (sheet 'Samples'), CATDS: 1.2674098851270001E-2): 373 nM
- potency estimated from few doses (SIK2; compound concentrations: 100 nM and 1000 nM (sheet 'Samples'), CATDS: 1.3915634821930201E-2): 291 nM
